The whole screen tested about 140,000 compounds, of which about 240 (0.17%) were called active. A call without a number means that no potency is given here. Not shown: some 9% with an inconclusive outcome. Calls follow the shape of the dose curve; as a rule, active = well fitted inhibition curve with a large enough effect; inconclusive = small, poorly fitted or top-dose-only effect; inactive = no such curve, though single readings can be large or run the other way. This excerpt belongs to a sample that is enriched for actives.
Potency is read from the fitted curve at half-maximal effect.

The nature of this assay: Primary qHTS assay for inhibitors of alpha-synuclein gene (SNCA) expression. Also: nearly all actives have a fitted effect of over 45% in size. Particulars: HEK-293 SNCA-luciferase knock-in, luminescence, 24 h; series mostly up to 57.2 µM. The text has this: Assay Submitter (PI): Daniel R. Scoles Ph.D.
Department of Neurology, University of Utah, Salt Lake City, Utah
Accumulation of alpha-synuclein is a main underlying pathological feature of Parkinson's disease (PD) and alpha-synucleinopathies, for which lowering expression of the alpha-synuclein gene (SNCA) is a potential therapeutic avenue. Using a cell-based luciferase reporter of SNCA expression we performed a quantitative high throughput screen (qHTS) of 155,885 compounds in dose response. The screening assay was generated using genome editing to insert the luciferase gene downstream and in frame of the SNCA gene in HEK-293 cells (1). A viability counterscreen using GF-AFC was used to eliminate cytotoxic and false positive compounds. After in silico analysis (clustering, removal of frequent hitter nuisance chemotypes), inhibitor compounds from the primary screen were selected for follow up and re-tested at 11-doses in the SNCA-luc cells (luciferase and GF-AFC confirmation), and in CMV-luc expressing cell line to flag general transcriptional repressors.
Described herein are the results of the primary screen for SNCA inhibitors; decrease in luciferase signal (inhibition of the SNCA gene expression) is the desired output for this assay.
1. Dansithong, W., Paul, S., Scoles, D. R., Pulst, S. M., and Huynh, D. P. (2015) Generation of SNCA Cell Models Using Zinc Finger Nuclease (ZFN) Technology for Efficient High-Throughput Drug Screening. PLoS ONE 10, e0136930.
SEQUENCE No. (e.g., 1, 2, 3, etc.); […] (e.g., Cells, Incubation, Reagent, etc.); VALUE; DESCRIPTION
1; Cells; 4 uL; Dispense 1500 HEK-293-SNCA-luc cells/well into Greiner 1536-well white / solid bottom tissue culture treated plate. The plate was covered with metal lids with gas-exchange holes.
2; Incubate; 24 hours; Incubate at 37C, 5% CO2, 95% RH.
3; Compounds; 23 nL; Compounds and controls were transferred via a Kalypsys Pin Tool (Wako USA) equipped with a 1536-slotted pin array. The plate was covered with metal lids with gas-exchange holes.
4; Incubate; 24 hours; Incubate at 37C, 5% CO2, 95% RH.
5; Dispense; 1 uL; Dispense Gly-Phe-7-amino-4-trifluoromethylcoumarin (GF-AFC, prepared at 125 uM in PBS) was added. The plate was covered with metal lids with gas-exchange holes.
6; Incubate; 30 min; Incubate at 37C, 5% CO2.
7; Detector; Fluorescence; Measure fluorescence with ViewLux microplate reader (PerkinElmer) equipped with 405/10 excitation and 540/25 emission filters.
8; Dispense; 3 uL; Dispense ONE-Glo ([…]) lucifase detection reagent was added to each well. Plates were covered with metal lids with gas-exchange holes.
9; Incubate; 15 min; Incubate at room temperature.
10; Detector; Luminescence; Measure luminescence with ViewLux microplate reader (PerkinElmer) equipped with clear filters.
NOTES (numbers refer to sequence above)
1; HEK-293-SNCA-luc were cultured and suspended in phenol-red free DMEM (4.5 g/L glucose, 25 mM HEPES, cat #21063 (Thermo)).
3; Compounds were added to the assay plate in an 11-point intra plate dose response, 1:3 titration in DMSO with a final concentration range of […]. Vehicle-only plates, with DMSO being pin-transferred to every well, were inserted at the beginning of screening runs to confirm expected assay performance. Activity was normalized to wells containing medium only (-100% activity, full inhibition) and SNCA-luc cells treated with DMSO vehicle control (0% activity), contained on the same plate as test samples.
10; Signals were analyzed, and dose-response curves were fit using the Hill equation. Compounds in curve classes -1.1, -1.2, -2.1, -2.2 in the SNCA-luc assay were considered active. Compounds were eliminated from further consideration if also active (curve class -1.1, -1.2, -1.3, -1.4, -2.1, -2.2, -2.3, -2.4) in the GF-AFC cytotoxicity assay.
On the technique in general: In qHTS, concentration-response curves come from the screen itself.
Consider `COc1ccc(-c2nc(CN3CCOC(CN)C3)c(C)o2)c2ccccc12` (configuration not stated), for which the Potency entry was “inactive”.
Consider `CNC(=O)[C@H]1C[C@H](Oc2ccccc2)CN1C(=O)CCn1nc(C)cc1C`, for which the Potency entry was “inactive”.
With `CC1=C(C(=O)N(C)C)C(c2ccc(Cl)cc2)N2C(CC(=O)NCc3ccco3)=CSC2=N1` (configuration not stated), the Potency entry is “inactive”.
Consider `C=CCN(C)C(=O)[C@@H](C)C1CC[C@@]2(C)Cc3sc(NS(=O)(=O)c4ccc(Cl)cc4)nc3[C@@H](C)[C@@H]2[C@H]1O` (some centres not stated), for which the Potency entry was “inactive”.
Consider `CCN1CCN(C(=O)c2ccc3nnc(-c4ccc(OC(F)(F)F)cc4)n3c2)CC1`, for which the Potency entry was “inactive”.
For `COc1cccc(C(=O)N2CCCC(C(=O)N3CCC(c4nc5ccncc5[nH]4)C3)C2)c1` (configuration not stated), the Potency entry is “inactive”.
Then `COCC(=O)N1CCCC(C(=O)N2CCC3(CC2)CC(=O)Nc2ccccc2O3)C1` (configuration not stated), with “inactive”; and `Cc1cccc(CN2CCC3(Cc4ccccc4CNC3=O)C2)c1` (configuration not stated), with “inactive”.
`COc1ccc(CC(=O)N2CC[C@@H](CC(=O)O)[C@@H](CCN(C)c3ccccc3)C2)cc1`: the Potency entry is “inactive”.
Turning to `COc1ccc(Cl)cc1NC(=O)N1CCCC(Cn2cnc3cccnc32)C1` (configuration not stated), the Potency entry was “inactive”.
For `O=C(Cc1c[nH]c2ncc(-c3ccccc3F)cc12)N1CCOCC1`, the Potency result was “inactive”.
As to `COc1cccc(NC(=O)Nc2ccc3c(c2)N(C)C(=O)c2ccccc2S3)c1`, the Potency was 20 µM (active).
Take `CC[C@H]1CN(C(=O)c2ccc(F)cc2)CC[C@H]1CC(=O)N[C@@H](CO)CC(C)C`: the Potency entry was “inactive”.
In the case of `O=C(c1cccs1)N1CC[C@H](c2nnc(Cc3c[nH]c4ccccc34)o2)C1`, the Potency entry is “inactive”.
On to `N[C@@H]1CCN(Cc2cccc(Oc3ccc(F)cc3)c2)C[C@H]1O`, for which the Potency result is “inactive”.
Then `CCOc1ccc(NC(=O)CN(Cc2ccccc2)S(=O)(=O)c2ccc(Cl)cc2)cc1`, with “inactive”; and `Cc1nn2c(c1-c1ccccc1N1CCCC1)N(C(=O)c1ccc(Oc3ccccc3)cc1)CCC2`, with “inactive”; and `Cc1ccccc1NC(=O)c1cc2cn(C(C)C)cc2s1`, with “inactive”.
In the case of `CN1C[C@H](O)C[C@H]1c1nnc2n1CCN(C(=O)c1cc3ccccc3[nH]1)CC2`, the Potency result was “inactive”.
Take `COCCN1C[C@H]2CN(C)c3ccccc3[C@@H]2N(C(=O)CC2CCCC2)CCC1=O`: the Potency result was “inactive”.
The figure for `O=C(C1CCC(Cn2c(=O)c3sccc3n(Cc3ccccc3F)c2=O)CC1)N1CCCCC1` (configuration not stated) is 25.1 µM (active).
As to `COc1ccc(Cc2nnc3ccc(C(=O)NCCc4ccc(F)cc4)cn23)cc1`, the Potency result is “inactive”.
In the case of `C[C@@H](O)[C@H](N)C(=O)N1CCc2onc(-c3cccc4ccccc34)c2C1`, the Potency entry was “inactive”.
For the compound `COc1ccc(-c2cc(N3CCCC(NC(=O)c4cccc(Cl)c4)C3)n[nH]2)cc1` (configuration not stated), the Potency result is “inactive”.
With `Cc1ccc(S(=O)(=O)N2CCC3(CC2)C(=O)N(CC(=O)NC(C)C)CN3c2ccccc2)cc1`, the Potency entry was “inactive”.
Turning to `O=c1c2nc(-c3ccccc3)ccc2ncn1Cc1ccccc1`, the Potency result was “inactive”.
With `CCOc1ccc(N(CC)C(=O)C2CCN(S(=O)(=O)c3cccc4nonc34)CC2)cc1`, the Potency entry is “inactive”.

For the origin of these results see PubChem BioAssay AID1671194 (National Center for Advancing Translational Sciences (NCATS), 2021).
